Consider 20 compounds from PubChem BioAssay.

Unmarked numbers belong to inactive results. For some of these results: Measured potencies and affinities stand elsewhere. Active and inactive are the calls of the source. Unless noted, no rule for the calls is given here.

Broadly, the inhibition is the drop in the measured response relative to a control, in per cent.

Experiment [1] in a line: antimalarial activity against Dd2 strain (AID 2302;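 active = growth inhibition above 50% at the single 2 µM test dose, taken to imply half-maximal potency below 2 µM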;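 also: 0% = DMSO untreated growth and 100% = chloroquine plus artemisinin killed control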). The note with it: P. falciparum Dd2 in RBCs, LDH growth readout, 72 h; at 2 µM; active compounds read high.
Experiment [2] can be described thus: HepG2 cytotoxicity, primary screen, cytotoxicity control for P. falciparum antimalarial project, cell-based, ATP luminescence (AID 2303;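 active = inhibition above 50%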;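 also: 0% = DMSO wells and 100% = digitonin-killed cells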). The note with it: HepG2 viability, 24-48 h, at 10 µM, active compounds read high.
Experiment [3] addresses L-lactate dehydrogenase (Plasmodium falciparum (isolate CDC / Honduras)) (UniProt Q27743). Kind of experiment: PfLDH activity inhibition – cell lysate, 3D7 strain, counter-screen for P. falciparum growth inhibition project (AID 2304).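 Also: 0% = vehicle and 100% = reference inhibitor.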 The conditions noted are these: P. falciparum 3D7 crude extract, LDH APAD/NBT absorbance; at 2 µM; active compounds read high. (In general: Counterscreens check selectivity or assay interference.)

Experiment [4] can be described thus: inhibition of 3D7 malaria parasite growth – strain 3D7 (AID 2306).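 Also: 0% = DMSO wells and 100% = chloroquine plus artemisinin control wells.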 The conditions noted are these: P. falciparum 3D7 erythrocytic growth, LDH absorbance, 72 h; at 2 µM; active compounds read high.
The target in experiment [5] is Calcium-dependent protein kinase 1 (Plasmodium falciparum (isolate 3D7)) (UniProt P62344). Nature of the experiment: PfCDPK1 kinase inhibitors, biochemical, TCAMS library (AID 1159585; cut-off not given, nearly all actives have IC50 up to about 0.98 µM;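 also: inhibitors leave more ATP so luminescence rises with inhibition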). The conditions noted are these: recombinant PfCDPK1, Kinase-Glo ATP depletion luminescence.
The target in experiment [6] is Plasmodium falciparum protein kinase 6 (PK6, PF3D7_1337100) (UniProt Q8IDW1). Nature of the experiment: PfPK6 kinase inhibitors, biochemical, TCAMS library (AID 1159586). The note with it: recombinant PfPK6, Kinase-Glo ATP depletion luminescence. (Kinase-Glo reads ATP consumption through a luciferase reaction.)
The target in experiment [7] is Protein kinase 7 (PK7), Plasmodium falciparum 3D7 (PF3D7_0213400) (UniProt Q7YTF7). Nature of the experiment: inhibition of Plasmodium PK7 catalytic activity – biochemical, TCAMS antimalarial set, Kinase-Glo luminescence (AID 1159587). The conditions noted are these: recombinant PfPK7, Kinase-Glo ATP depletion luminescence.
The target of experiment [8] is Calcium-dependent protein kinase 4 (Plasmodium falciparum (isolate 3D7)) (UniProt Q8IBS5). Nature of the experiment: PfCDPK4 kinase inhibitors, biochemical, TCAMS library (AID 1159588; cut-off not given, nearly all actives have IC50 up to about 0.91 µM). The conditions noted are these: recombinant PfCDPK4, Kinase-Glo ATP depletion luminescence.
Calcium-dependent protein kinase 4 (Plasmodium falciparum (isolate 3D7)), sequence (Q8IBS5 whole entry, looked up): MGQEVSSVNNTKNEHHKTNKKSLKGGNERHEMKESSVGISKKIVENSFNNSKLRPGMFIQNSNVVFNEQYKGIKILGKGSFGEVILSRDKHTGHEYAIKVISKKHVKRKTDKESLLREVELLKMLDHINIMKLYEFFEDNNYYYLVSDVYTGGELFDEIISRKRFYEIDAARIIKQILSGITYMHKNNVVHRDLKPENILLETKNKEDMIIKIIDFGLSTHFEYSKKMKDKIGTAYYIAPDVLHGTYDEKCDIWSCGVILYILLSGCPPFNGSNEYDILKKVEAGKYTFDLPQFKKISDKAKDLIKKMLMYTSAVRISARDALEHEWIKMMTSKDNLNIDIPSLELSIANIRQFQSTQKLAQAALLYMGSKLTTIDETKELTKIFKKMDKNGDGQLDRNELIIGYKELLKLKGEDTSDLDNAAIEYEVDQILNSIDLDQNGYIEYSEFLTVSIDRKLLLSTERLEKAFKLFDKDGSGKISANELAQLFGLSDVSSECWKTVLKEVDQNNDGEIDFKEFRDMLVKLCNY

Protein kinase 7 (PK7), Plasmodium falciparum 3D7 (PF3D7_0213400), sequence (Q7YTF7 1-343): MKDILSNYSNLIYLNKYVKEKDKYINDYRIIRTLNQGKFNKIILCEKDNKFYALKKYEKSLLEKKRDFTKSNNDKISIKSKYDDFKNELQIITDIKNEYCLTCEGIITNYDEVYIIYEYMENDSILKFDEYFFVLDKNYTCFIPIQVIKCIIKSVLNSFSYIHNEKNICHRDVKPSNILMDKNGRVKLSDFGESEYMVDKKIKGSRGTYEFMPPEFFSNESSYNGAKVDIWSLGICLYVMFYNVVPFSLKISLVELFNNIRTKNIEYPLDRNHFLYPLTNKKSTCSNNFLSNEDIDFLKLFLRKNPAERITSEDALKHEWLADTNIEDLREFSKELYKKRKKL
L-lactate dehydrogenase (Plasmodium falciparum (isolate CDC / Honduras)), sequence (Q27743 whole entry, looked up): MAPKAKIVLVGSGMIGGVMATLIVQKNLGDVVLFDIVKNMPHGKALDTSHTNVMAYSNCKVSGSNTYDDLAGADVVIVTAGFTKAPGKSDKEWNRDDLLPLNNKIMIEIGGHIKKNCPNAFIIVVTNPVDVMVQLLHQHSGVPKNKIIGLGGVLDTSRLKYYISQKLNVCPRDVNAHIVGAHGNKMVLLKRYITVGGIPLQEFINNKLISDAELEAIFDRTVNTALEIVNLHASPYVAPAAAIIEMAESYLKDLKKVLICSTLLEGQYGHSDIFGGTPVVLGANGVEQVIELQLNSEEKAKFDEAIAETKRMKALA
Plasmodium falciparum protein kinase 6 (PK6, PF3D7_1337100), sequence (Q8IDW1 1-305): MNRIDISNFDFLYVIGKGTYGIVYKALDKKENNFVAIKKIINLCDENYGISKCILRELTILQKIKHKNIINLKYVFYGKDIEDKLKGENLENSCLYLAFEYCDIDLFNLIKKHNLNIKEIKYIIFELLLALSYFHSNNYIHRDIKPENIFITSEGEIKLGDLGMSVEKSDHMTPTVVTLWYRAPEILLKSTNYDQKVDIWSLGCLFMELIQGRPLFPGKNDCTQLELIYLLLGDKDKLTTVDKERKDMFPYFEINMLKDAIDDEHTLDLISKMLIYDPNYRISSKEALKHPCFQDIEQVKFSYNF
Calcium-dependent protein kinase 1 (Plasmodium falciparum (isolate 3D7)), sequence (P62344 whole entry, looked up): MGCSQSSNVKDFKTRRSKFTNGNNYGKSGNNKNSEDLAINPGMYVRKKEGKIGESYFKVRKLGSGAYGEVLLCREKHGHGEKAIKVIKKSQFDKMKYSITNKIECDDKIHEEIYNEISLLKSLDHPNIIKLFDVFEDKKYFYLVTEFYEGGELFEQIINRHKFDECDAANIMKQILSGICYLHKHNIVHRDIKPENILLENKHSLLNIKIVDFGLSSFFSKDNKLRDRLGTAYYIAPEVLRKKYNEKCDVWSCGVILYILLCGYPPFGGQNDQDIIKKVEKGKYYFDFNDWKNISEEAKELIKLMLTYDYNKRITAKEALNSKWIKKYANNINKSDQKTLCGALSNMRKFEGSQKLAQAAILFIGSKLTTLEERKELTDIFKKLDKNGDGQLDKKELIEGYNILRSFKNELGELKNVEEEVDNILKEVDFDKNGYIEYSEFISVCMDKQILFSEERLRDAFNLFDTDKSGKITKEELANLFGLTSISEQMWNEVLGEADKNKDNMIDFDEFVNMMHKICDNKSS

Consider `Cc1cc2c(NC(=O)NC3CCN(CCc4ccccc4Cl)CC3)cccc2cn1`, for which the results for the growth inhibition in experiment [1] and in experiment [4] were 46% and 102% (active), respectively. Also, the inhibition in experiment [2] was 13%; in experiment [3], 0%. In addition, the result in experiment [5], in experiment [6], in experiment [7] and in experiment [8] was inactive.
Consider `CCCCCCCn1c2c(c(=N)c3c1CCC3)CCCC2`, for which the growth inhibition in experiment [1] and in experiment [4] was 98% (active) throughout. In addition, the inhibition is 46% in experiment [2] and 1% in experiment [3]. The outcome in experiment [5], in experiment [6], in experiment [7] and in experiment [8] was inactive.
As to `COc1ccc2nc(C)cc(NN=Cc3ccc([N+](=O)[O-])o3)c2c1`, the growth inhibition in experiment [1] and in experiment [4] was 100% (active) each time. For the same compound, the inhibition is 18% in experiment [2] and -5% in experiment [3]. Besides, the outcome in experiment [5], in experiment [6], in experiment [7] and in experiment [8] was inactive.
For the compound `CC12CN3CC(C)(CN(C1)C3c1cc(Br)ccc1O)C2O` (stereo not given), the growth inhibition in experiment [1] was 2%; in experiment [4], 98% (active). The inhibition in experiment [2] is 5%; in experiment [3] it was -3%. Also, the result in experiment [5], in experiment [6], in experiment [7] and in experiment [8] was inactive.
`COc1cc2c(c(Cl)c1OC)CCN(C(=O)C(F)(F)F)CC2c1ccccc1` (stereo not given): the growth inhibition in experiment [1] and in experiment [4] was 101% (active) in each case. The inhibition in experiment [2] is 7%; in experiment [3], 8%. Further, the outcome in experiment [5], in experiment [6], in experiment [7] and in experiment [8] was inactive.
On to `CN(C)c1ccc(C2c3nc[nH]c3CCN2C(=O)Nc2cccc([N+](=O)[O-])c2)cc1` (stereo not given), for which the growth inhibition in experiment [1] is 15%; in experiment [4], 98% (active). In addition, the inhibition in experiment [2] was -5%; in experiment [3], 1%. For the same compound, the outcome in experiment [5], in experiment [6], in experiment [7] and in experiment [8] was inactive.
Take `Cc1ccccc1-c1nc2c(CN3CCC(O)(c4ccccc4)CC3)c(O)ccc2[nH]1`: the growth inhibition in experiment [1] is 61% (active); in experiment [4], 92% (active). Moreover, the inhibition is 27% in experiment [2] and 4% in experiment [3]. Further, the result in experiment [5], in experiment [6], in experiment [7] and in experiment [8] was inactive.
With `Cc1cc2c(cc1C(F)(F)F)N(C(=O)Nc1cc(C(=O)NCCN(C)C)cc(C(F)(F)F)c1)CC2`, the figures for the growth inhibition in experiment [1] and in experiment [4] were 50% (active) and 100% (active), respectively. Further, the inhibition is 19% in experiment [2] and -7% in experiment [3]. Further, the result in experiment [5], in experiment [6], in experiment [7] and in experiment [8] was inactive.
Regarding `COc1ccc(CNC2CCN(C)CC2)cc1-c1ccc(S(=O)(=O)NCc2ccccc2)c(C)c1`, the growth inhibition in experiment [1] was 98% (active); in experiment [4] it was 100% (active). The inhibition in experiment [2] is 81% (active); in experiment [3], 3%. Besides, the outcome in experiment [5], in experiment [6], in experiment [7] and in experiment [8] was inactive.
Consider `Cc1cccc2[nH]c(-c3ccc(-c4ccc(CN5CCCC5CN)cc4)cc3)nc12` (stereo not given), for which the figures for the growth inhibition in experiment [1] and in experiment [4] were 65% (active) and 99% (active), respectively. Further, the inhibition in experiment [2] was 28%; in experiment [3], 1%. The result in experiment [5], in experiment [6], in experiment [7] and in experiment [8] was inactive.
As to `CCN(CCCN1CCCCC1)c1cc(C)nc(Nc2ccc(C)cc2)n1`, the values for the growth inhibition in experiment [1] and in experiment [4] were 10% and 101% (active), respectively. For the same compound, the results for the inhibition in experiment [2] and in experiment [3] were 17% and -1%, respectively. Also, the outcome in experiment [5], in experiment [6], in experiment [7] and in experiment [8] was inactive.
Turning to `Oc1ccc(CCNc2nc(NCc3ccc4cc(Cl)ccc4c3)nc(N3CCNCC3)n2)cc1`, the growth inhibition was 38% in experiment [1] and 92% (active) in experiment [4]. Moreover, the inhibition is 14% in experiment [2] and -3% in experiment [3]. In addition, the result in experiment [5], in experiment [6], in experiment [7] and in experiment [8] was inactive.
As for `CCNc1cc(C(=O)N[C@@H](Cc2ccccc2)[C@H](O)CNCCc2cc(OC)cc(OC)c2)cc(N2CCCCS2(=O)=O)c1`, the growth inhibition is 28% in experiment [1] and 89% (active) in experiment [4]. In addition, the inhibition in experiment [2] was 3%; in experiment [3] it was 0%. Also, the outcome in experiment [5], in experiment [6], in experiment [7] and in experiment [8] was inactive.
Turning to `CCCCCCn1c(Sc2ccc(C#N)c([N+](=O)[O-])c2)nnc1-c1ccc(N(C)C)cc1`, the growth inhibition in experiment [1] was 25%; in experiment [4], 92% (active). For the same compound, the inhibition in experiment [2] was -1%; in experiment [3], 7%. Moreover, the outcome in experiment [5], in experiment [6], in experiment [7] and in experiment [8] was inactive.
For `O=C(/C=C/c1ccc(Cl)c(Cl)c1)NC1CCC(CN2CCC(c3coc4ccccc34)CC2)CC1` (stereo not given), the growth inhibition was 41% in experiment [1] and 102% (active) in experiment [4]. In addition, the inhibition was 40% in experiment [2] and 3% in experiment [3]. The result in experiment [5], in experiment [6], in experiment [7] and in experiment [8] was inactive.
Take `O=C(Nc1cccc(CN2CCCN(Cc3ccccc3)CC2)c1)c1ccc(Cl)c(Cl)c1`: the growth inhibition was 16% in experiment [1] and 95% (active) in experiment [4]. Also, the values for the inhibition in experiment [2] and in experiment [3] were 23% and -6%, respectively. Moreover, the result in experiment [5], in experiment [6], in experiment [7] and in experiment [8] was inactive.
On to `CCOc1ccc2c(c1)C(C)(c1ccc3c(c1)C(C)CC(C)(C)N3)CC(C)(C)N2` (stereo not given), for which the results for the growth inhibition in experiment [1] and in experiment [4] were 3% and 94% (active), respectively. For the same compound, the inhibition in experiment [2] is 5%; in experiment [3], -5%. The result in experiment [5], in experiment [6], in experiment [7] and in experiment [8] was inactive.
In the case of `COc1ccc2nccc([C@@H](O)CN3CCC(NC(=O)c4cc5ccccc5[nH]4)CC3)c2c1`, the values for the growth inhibition in experiment [1] and in experiment [4] were 55% (active) and 96% (active), respectively. Also, the inhibition in experiment [2] is 19%; in experiment [3], -3%. Moreover, the result in experiment [5], in experiment [6], in experiment [7] and in experiment [8] was inactive.
Consider `Nc1nc(N)c2cc(C(F)(F)F)ccc2n1`, for which the results for the growth inhibition in experiment [1] and in experiment [4] were 1% and 80% (active), respectively. For the same compound, the inhibition in experiment [2] was 8%; in experiment [3] it was -3%. In addition, the result in experiment [5], in experiment [6], in experiment [7] and in experiment [8] was inactive.
Consider `O=S(=O)(NCCN1CCCC1)c1ccc(-c2cccc(CNCc3ccc(F)cc3)c2)cc1F`, for which the figures for the growth inhibition in experiment [1] and in experiment [4] were 36% and 97% (active), respectively. Besides, the values for the inhibition in experiment [2] and in experiment [3] were 43% and -1%, respectively. Also, the outcome in experiment [5], in experiment [6], in experiment [7] and in experiment [8] was inactive.
